# Data from PubChem BioAssay AID1159580 (chemical genetic matrix, 2015).
# Among all 5,500 compounds or so, about 2,000 (36%) were called active. Not shown: some 18% with an inconclusive outcome. The list shows a part of the results. Unmarked numbers belong to inactive results. No stated cut-off is given here; in the data, active means normalized growth mostly below about 0.91 (no sharp cut-off); inconclusive means no clear call, values can overlap the other calls; inactive means mostly above about 0.92.
# Experiment: chemical genetic growth profiling, strain panel (AID 1159580);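 further: tested at 20 µM; growth read once vehicle control cultures reached saturation at 30 °C; 1 = growth at the plate median or of vehicle wells; lower values mean less growth of the strain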
# Details: growth OD
# [1] = S. cerevisiae deletion strains, locus YDL101C, strain DUN1, active compounds read low
# [2] = S. cerevisiae deletion strains, locus YHR030C, strain SLT2, active compounds read low
# [3] = S. cerevisiae deletion strains, locus YAL013W, strain DEP1, active compounds read low
# [4] = S. cerevisiae deletion strains, locus YBR229C, strain ROT2, active compounds read low
# [5] = S. cerevisiae deletion strains, locus YDR150W, strain NUM1, active compounds read low
# [6] = S. cerevisiae deletion strains, locus YEL061C, strain CIN8, active compounds read low
# [7] = S. cerevisiae deletion strains, locus YGR078C, strain PAC10, active compounds read low
# [8] = S. cerevisiae deletion strains, locus YHR087W, strain rtc3, active compounds read low
# [9] = S. cerevisiae deletion strains, locus YJL187C, strain SWE1, active compounds read low
# [10] = S. cerevisiae deletion strains, locus YJR043C, strain POL32, active compounds read low
# [11] = S. cerevisiae deletion strains, locus YJR075W, strain HOC1, active compounds read low
# [12] = S. cerevisiae deletion strains, locus YLR039C, strain RIC1, active compounds read low
# [13] = S. cerevisiae deletion strains, locus YLR058C, strain SHM2 (second series), active compounds read low
# [14] = S. cerevisiae deletion strains, locus YLR085C, strain ARP6, active compounds read low
# [15] = S. cerevisiae deletion strains, locus YLR262C, strain YPT6, active compounds read low
# [16] = S. cerevisiae deletion strains, locus YML094W, strain GIM5, active compounds read low
# [17] = S. cerevisiae deletion strains, locus YMR219W, strain ESC1, active compounds read low
# [18] = S. cerevisiae deletion strains, locus YMR263W, strain SAP30, active compounds read low
# [19] = S. cerevisiae deletion strains, locus YMR307W, strain GAS1, active compounds read low
# [20] = S. cerevisiae deletion strains, locus YNL153C, strain GIM3, active compounds read low
# [21] = S. cerevisiae deletion strains, locus YNL298W, strain CLA4 (second series), active compounds read low
# [22] = S. cerevisiae deletion strains, locus YNL322C, strain KRE1, active compounds read low
# [23] = S. cerevisiae deletion strains, locus YNR030W, strain Alg12, active compounds read low
# [24] = S. cerevisiae deletion strains, locus YPL055C, strain LGE1, active compounds read low
# [25] = S. cerevisiae deletion strains, locus YPL241C, strain CIN2, active compounds read low
# [26] = S. cerevisiae deletion strains, locus YPR135W, strain CTF4, active compounds read low
# [27] = S. cerevisiae strains, strain wild type, active compounds read low
smiles,measurement,setting,value
FC(F)(F)c1cc(NC(=S)SCCSC(=S)Nc2cc(C(F)(F)F)cc(C(F)(F)F)c2)cc(C(F)(F)F)c1,normalized growth,"S. cerevisiae deletion strains, locus YAR019C, strain CDC15, active compounds read low",0.993
same,normalized growth,"S. cerevisiae deletion strains, locus YBL105C, strain PKC1, active compounds read low",0.989
same,normalized growth,"S. cerevisiae deletion strains, locus YBR135W, strain CKS1, active compounds read low",1
same,normalized growth,"S. cerevisiae deletion strains, locus YBR136W, strain MEC1, active compounds read low",0.986
same,normalized growth,"S. cerevisiae deletion strains, locus YBR160W, strain CDC28, active compounds read low",0.997
same,normalized growth,"S. cerevisiae deletion strains, locus YDL017W, strain CDC7, active compounds read low",0.991
same,normalized growth,"S. cerevisiae deletion strains, locus YDL028C, strain MPS1, active compounds read low",0.991
same,normalized growth,[1],1
same,normalized growth,"S. cerevisiae deletion strains, locus YDL108W, strain KIN28, active compounds read low",0.99
same,normalized growth,"S. cerevisiae deletion strains, locus YDL132W, strain cdc53, active compounds read low",0.988
same,normalized growth,"S. cerevisiae deletion strains, locus YDL214C, strain PRR2, active compounds read low",0.889
same,normalized growth,"S. cerevisiae deletion strains, locus YDR052C, strain DBF4, active compounds read low",1
same,normalized growth,"S. cerevisiae deletion strains, locus YDR054C, strain cdc34, active compounds read low",0.994
same,normalized growth,"S. cerevisiae deletion strains, locus YDR226W, strain ADK1, active compounds read low",0.994
same,normalized growth,"S. cerevisiae deletion strains, locus YDR477W, strain SNF1, active compounds read low",0.951
same,normalized growth,"S. cerevisiae deletion strains, locus YER123W, strain YCK3, active compounds read low",0.949
same,normalized growth,"S. cerevisiae deletion strains, locus YER133W, strain GLC7, active compounds read low",0.911
same,normalized growth,"S. cerevisiae deletion strains, locus YFL009W, strain cdc4, active compounds read low",1
same,normalized growth,"S. cerevisiae deletion strains, locus YFL029C, strain CAK1, active compounds read low",0.994
same,normalized growth,"S. cerevisiae deletion strains, locus YFR003C, strain YPI1, active compounds read low",0.993
same,normalized growth,"S. cerevisiae deletion strains, locus YFR019W, strain FAB1, active compounds read low",1.01
same,normalized growth,"S. cerevisiae deletion strains, locus YFR028C, strain CDC14, active compounds read low",0.993
same,normalized growth,"S. cerevisiae deletion strains, locus YGR040W, strain KSS1, active compounds read low",0.951
same,normalized growth,"S. cerevisiae deletion strains, locus YGR052W, strain FMP48, active compounds read low",1.04
same,normalized growth,"S. cerevisiae deletion strains, locus YGR092W, strain DBF2, active compounds read low",0.993
same,normalized growth,[2],0.984
same,normalized growth,"S. cerevisiae deletion strains, locus YHR079C, strain IRE1, active compounds read low",1.04
same,normalized growth,"S. cerevisiae deletion strains, locus YHR082C, strain KSP1, active compounds read low",1.03
same,normalized growth,"S. cerevisiae deletion strains, locus YHR205W, strain SCH9, active compounds read low",0.983
same,normalized growth,"S. cerevisiae deletion strains, locus YIL147C, strain SLN1, active compounds read low",0.97
same,normalized growth,"S. cerevisiae deletion strains, locus YJL095W, strain BCK1, active compounds read low",1.08
same,normalized growth,"S. cerevisiae deletion strains, locus YJL128C, strain PBS2, active compounds read low",0.954
same,normalized growth,"S. cerevisiae deletion strains, locus YJL157C, strain FAR1, active compounds read low",0.884
same,normalized growth,"S. cerevisiae deletion strains, locus YJR016C, strain ILV3, active compounds read low",0.995
same,normalized growth,"S. cerevisiae deletion strains, locus YJR066W, strain TOR1 (second series), active compounds read low",0.94
same,normalized growth,"S. cerevisiae deletion strains, locus YJR066W, strain TOR1, active compounds read low",1.09
same,normalized growth,"S. cerevisiae deletion strains, locus YKL048C, strain ELM1, active compounds read low",0.971
same,normalized growth,"S. cerevisiae deletion strains, locus YKL067W, strain YNK1, active compounds read low",0.862
same,normalized growth,"S. cerevisiae deletion strains, locus YKL101W, strain HSL1, active compounds read low",0.968
same,normalized growth,"S. cerevisiae deletion strains, locus YKL193C, strain SDS22, active compounds read low",0.992
same,normalized growth,"S. cerevisiae deletion strains, locus YKL203C, strain TOR2, active compounds read low",1.06
same,normalized growth,"S. cerevisiae deletion strains, locus YLR113W, strain HOG1, active compounds read low",0.869
same,normalized growth,"S. cerevisiae deletion strains, locus YLR133W, strain CKI1, active compounds read low",0.972
same,normalized growth,"S. cerevisiae deletion strains, locus YLR403W, strain SFP1, active compounds read low",0.982
same,normalized growth,"S. cerevisiae deletion strains, locus YML070W, strain DAK1, active compounds read low",0.908
same,normalized growth,"S. cerevisiae deletion strains, locus YMR001C, strain CDC5, active compounds read low",0.997
same,normalized growth,"S. cerevisiae deletion strains, locus YMR205C, strain PFK2 (second series), active compounds read low",0.988
same,normalized growth,"S. cerevisiae deletion strains, locus YMR277W, strain FCP1, active compounds read low",0.986
same,normalized growth,"S. cerevisiae deletion strains, locus YNL006W, strain LST8, active compounds read low",0.996
same,normalized growth,"S. cerevisiae deletion strains, locus YNL020C, strain ARK1, active compounds read low",0.973
same,normalized growth,"S. cerevisiae deletion strains, locus YNL161W, strain CBK1, active compounds read low",0.998
same,normalized growth,"S. cerevisiae deletion strains, locus YNL183C, strain NPR1, active compounds read low",1.03
same,normalized growth,"S. cerevisiae deletion strains, locus YNL207W, strain RIO2, active compounds read low",0.987
same,normalized growth,"S. cerevisiae deletion strains, locus YNL222W, strain SSU72, active compounds read low",0.989
same,normalized growth,"S. cerevisiae deletion strains, locus YNL307C, strain MCK1 (second series), active compounds read low",0.984
same,normalized growth,"S. cerevisiae deletion strains, locus YOL078W, strain AVO1, active compounds read low",0.992
same,normalized growth,"S. cerevisiae deletion strains, locus YOL136C, strain PFK27, active compounds read low",0.933
same,normalized growth,"S. cerevisiae deletion strains, locus YOR061W, strain CKA2, active compounds read low",0.994
same,normalized growth,"S. cerevisiae deletion strains, locus YOR119C, strain RIO1, active compounds read low",1.02
same,normalized growth,"S. cerevisiae deletion strains, locus YOR231W, strain MKK1, active compounds read low",1.03
same,normalized growth,"S. cerevisiae deletion strains, locus YOR329C, strain SCD5, active compounds read low",0.996
same,normalized growth,"S. cerevisiae deletion strains, locus YPL031C, strain PHO85, active compounds read low",0.963
same,normalized growth,"S. cerevisiae deletion strains, locus YPL153C, strain RAD53, active compounds read low",0.946
same,normalized growth,"S. cerevisiae deletion strains, locus YPL204W, strain HRR25, active compounds read low",0.932
same,normalized growth,"S. cerevisiae deletion strains, locus YPL209C, strain IPL1, active compounds read low",0.992
same,normalized growth,"S. cerevisiae deletion strains, locus YPL256C, strain CLN2, active compounds read low",0.926
same,normalized growth,"S. cerevisiae deletion strains, locus YPR025C, strain CCL1, active compounds read low",0.999
same,normalized growth,"S. cerevisiae deletion strains, locus YPR106W, strain ISR1, active compounds read low",0.998
same,normalized growth,"S. cerevisiae deletion strains, locus YPR111W, strain DBF20, active compounds read low",0.988
same,normalized growth,"S. cerevisiae deletion strains, strain NNK1, active compounds read low",0.986
same,normalized growth,"S. cerevisiae deletion strains, strain TSCII, active compounds read low",0.993
O=C(Nc1cc(C(F)(F)F)cc(C(F)(F)F)c1)C(c1ccccc1)C1CCCC1 (stereo unspecified),normalized growth,[3],1.02
same,normalized growth,[4],1.01
same,normalized growth,[1],1.02
same,normalized growth,[5],1.02
same,normalized growth,[6],0.969
same,normalized growth,[7],1.03
same,normalized growth,[2],1.06
same,normalized growth,[8],1
same,normalized growth,[9],1.02
same,normalized growth,[10],1.01
same,normalized growth,[11],1.03
same,normalized growth,[12],1.04
same,normalized growth,[13],1
same,normalized growth,[14],1.01
same,normalized growth,[15],0.998
same,normalized growth,[16],1.02
same,normalized growth,[17],1
same,normalized growth,[18],1.02
same,normalized growth,[19],1.04
same,normalized growth,[20],1.01
same,normalized growth,[21],1.03
same,normalized growth,[22],1.01
same,normalized growth,[23],1.01
same,normalized growth,[24],1.03
same,normalized growth,[25],1.03
same,normalized growth,[26],1.01
same,normalized growth,[27],1
CCOC(=O)C(O)(c1ccc(N)c(C)c1)C(F)(F)F (stereo unspecified),normalized growth,[3],0.995
same,normalized growth,[4],1
same,normalized growth,[1],0.996
same,normalized growth,[5],0.928
same,normalized growth,[6],0.988
same,normalized growth,[7],0.992
same,normalized growth,[2],0.953
same,normalized growth,[8],1.02
same,normalized growth,[9],1
same,normalized growth,[10],0.925
same,normalized growth,[11],0.991
same,normalized growth,[12],0.988
same,normalized growth,[13],1.01
same,normalized growth,[14],0.996
same,normalized growth,[15],1.02
same,normalized growth,[16],0.991
same,normalized growth,[17],0.982
same,normalized growth,[18],0.999
same,normalized growth,[19],0.946
same,normalized growth,"S. cerevisiae deletion strains, locus YNL128W, strain TEP1, active compounds read low",1.01
same,normalized growth,[20],0.993
same,normalized growth,[21],1
same,normalized growth,[22],1
same,normalized growth,[23],1.01
same,normalized growth,[24],0.935
same,normalized growth,[25],0.996
same,normalized growth,[26],0.982
same,normalized growth,[27],0.981
CC(C)(CC(=O)O)CC(=O)Nc1cc(C(F)(F)F)cc(C(F)(F)F)c1,normalized growth,[3],0.997
same,normalized growth,[4],1.01
same,normalized growth,"S. cerevisiae deletion strains, locus YCL061C, strain MRC1, active compounds read low",1.03
same,normalized growth,[1],0.997
same,normalized growth,"S. cerevisiae deletion strains, locus YDL134C, strain PPH21, active compounds read low",0.999
same,normalized growth,[5],0.993
same,normalized growth,[6],0.998
same,normalized growth,[7],1.01
same,normalized growth,"S. cerevisiae deletion strains, locus YGR229C, strain SMI1, active compounds read low",1
same,normalized growth,[2],1.01
same,normalized growth,[8],1
same,normalized growth,[9],1
same,normalized growth,[10],0.997
same,normalized growth,[11],0.997
same,normalized growth,[12],1.03
same,normalized growth,[13],1.01
same,normalized growth,[14],1.03
same,normalized growth,[15],1.02
same,normalized growth,[16],0.969
same,normalized growth,[17],1.01
same,normalized growth,[18],1.05
same,normalized growth,[19],0.967
same,normalized growth,[20],1.01
same,normalized growth,[21],1.01
same,normalized growth,[22],0.973
same,normalized growth,[23],0.537 (active)
same,normalized growth,"S. cerevisiae deletion strains, locus YOL006C, strain TOP1, active compounds read low",0.964
same,normalized growth,[24],1.01
same,normalized growth,[25],0.639 (active)
same,normalized growth,[26],1.06
